An excerpt weighted towards active compounds, which were near 12% of everything screened.
Sm TGR inh = S. mansoni TGR enzyme inhibition | Potency, µM (top dose mostly 114 µM), for inactives: top-dose activity change, negative = inhibition, hits mostly inhibitors | purified TGR, DTNB reduction, TNB absorbance 405 nm | 3% of 360,000 active; also: % is scaled to controls: 0 for no effect and ±100 for the full control effect; nearly all actives have a fitted effect of over 60% in size
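TGR 20 nM + NADPH 100 uM (dispensed conc.), cpd preinc 15 min RT; start with NADPH (500 uM addition) then DTNB (15 mM addition). Kinetic TNB absorbance, 405 nm filter. Four-parameter Hill fit across titration.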
SARS PLP yeast = blocks SARS-CoV papain-like protease in a yeast assay. S. cerevisiae expressing SARS-CoV PLpro, growth rescue. Potency, µM (highest dose often 32.9 µM), for inactives: at the top dose activity, positive = growth rescue, actives largely listed as activators. 0.19% of 330,000 active; calls by dose curve; also: 0% is about no effect; nearly all actives have a fitted effect of over 55% in size
Pf growth 48h = P. falciparum growth inhibition at 48 hours (one generation); P. falciparum luciferase growth in erythrocytes, 48 h; Potency, µM (titrated, usually from 28.7 µM), for the others: at the top dose activity change, negative = inhibition, actives largely listed as inhibitors; 5.9% of 310,000 active; AID 504832; also: % is scaled to controls: 0 for no effect and ±100 for the full control effect
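Read-out is firefly luciferase luminescence from an integrated reporter in P. falciparum, so falling signal marks reduced parasite growth. Infected erythrocytes were at 2% hematocrit and 0.1% parasitemia (final) in Albumax-supplemented RPMI 1640.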
AmpC inh no detg = AmpC beta-lactamase inhibition without detergent; P00811; AmpC nitrocefin hydrolysis, absorbance 480 nm, 0.0001% Triton; Potency, µM (highest dose often 57.1 µM), for the others: at the top dose activity change, negative = inhibition, hits mostly inhibitors; 0.52% of 330,000 active;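 also: plate controls were no compound for no effect and no enzyme for full effect; nearly all actives have a fitted effect of over 20% in size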
Target sequence (P00811 whole entry, looked up): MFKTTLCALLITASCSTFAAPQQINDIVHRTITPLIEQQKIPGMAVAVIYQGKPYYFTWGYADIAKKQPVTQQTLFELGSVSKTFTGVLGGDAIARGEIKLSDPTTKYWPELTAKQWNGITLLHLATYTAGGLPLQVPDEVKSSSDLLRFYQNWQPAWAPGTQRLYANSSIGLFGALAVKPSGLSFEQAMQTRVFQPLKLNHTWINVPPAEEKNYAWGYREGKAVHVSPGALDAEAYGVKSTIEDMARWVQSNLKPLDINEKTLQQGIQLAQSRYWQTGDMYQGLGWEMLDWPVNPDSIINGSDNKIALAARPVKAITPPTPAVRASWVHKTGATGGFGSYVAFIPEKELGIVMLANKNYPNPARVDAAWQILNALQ
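20 mM phosphate pH 7.0 + 0.01% (detergent screen) or 0.0001% Triton X-100; 5.3 nM AmpC reagent; cpd preinc 15 min RT; nitrocefin (800 uM stock) to start; A480 q20 s × 4 min; Activity was normalised to no-enzyme and no-compound control wells.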
AmpC detergent = AmpC beta-lactamase inhibition with detergent present | Potency, µM (series often up to 114 µM), for the others: at the top dose activity change, negative = inhibition, hits mostly inhibitors | AmpC hydrolysis of nitrocefin, absorbance 480 nm, 0.01% Triton | 0.041% of 370,000 active | AID 485294;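 also: 0% = no-compound wells and -100% = no-enzyme wells; nearly all actives have a fitted effect of over 25% in size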
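20 mM phosphate pH 7.0 + 0.01% (detergent screen) or 0.0001% Triton X-100; 5.3 nM AmpC reagent; cpd preinc 15 min RT; nitrocefin (800 uM stock) to start; A480 q20 s × 4 min; Activity was normalised to no-enzyme and no-compound control wells.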
Pf growth 96h = P. falciparum growth inhibition at 96 hours | P. falciparum luciferase reporter growth, 96 h | 6.9% of 320,000 active | Potency, µM (top dose mostly 28.7 µM), for the others: at the highest dose activity change, negative = inhibition, usual class: inhibitors; also: % is scaled to controls: 0 for no effect and ±100 for the full control effect
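P. falciparum expressing integrated firefly luciferase, in erythrocytes at 2% hematocrit, 0.05% parasitemia, incubated with compounds 96 h at 37 C, 5% CO2. Growth inhibition read as loss of luminescence; two-generation exposure targets delayed-death apicoplast inhibitors.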
An asterisk follows results filed as active; ? = inconclusive; nt = no result shown; [ ] = remark or other dose. Unless noted, calls follow the shape of the dose curve; as a rule, active = well fitted curve in the direction sought with a large enough effect; inconclusive = small, poorly fitted or top-dose-only effect, or another doubt; inactive = no such curve, though single readings can be large; an effect the other way counts as inactive or inconclusive. Potency is read from the fitted curve at half-maximal effect.

SMILES	Sm TGR inh	SARS PLP yeast	Pf growth 48h	AmpC inh no detg	AmpC detergent	Pf growth 96h
COC(=O)CCC(=O)Nc1ccc(S(=O)(=O)Nc2nc(C)cc(C)n2)cc1	-20%	5%	18%	-5%	?	?
C=CCN1CCN(C(=O)c2ccc(-c3ccccc3)cc2)CC1	-20%	-1%	12%	35%	-6%	1.3µM*
O=C(COC(=O)c1cc(=O)[nH]c(=O)[nH]1)Nc1cccc(S(=O)(=O)N2CCOCC2)c1	6%	7%	5%	-7%	-6%	?
COC12C(COC(N)=O)C3=C(C(=O)C(C)=C(N)C3=O)N1CC1C2N1C (stereo not given)	13µM*	4%	0.93µM*	-20%	6%	?
Oc1ccccc1N1CCN(CC(O)COC2CCCc3ccccc32)CC1 (stereo not given)	4%	2%	9.3µM*	20%	-3%	?
CCOC(=O)[C@H]1[C@H]2COc3cc(OC)ccc3[C@@H]2N2C(=O)[C@@H](CO)NC(=O)[C@@]12C	nt	6%	nt	-1%	nt	nt
CSc1nnc(CCCCCCCCc2nnc(SC)o2)o1	5%	-1%	?	40%	-7%	13µM*
Cc1ccsc1C(=O)NNC(=S)NC1CCCCC1	-1%	-2%	7%	-29%	-1%	9.3µM*
O=C(NC1CCCCC1)C(c1cccs1)N(Cc1cccs1)C(=O)c1cccs1 (stereo not given)	-2%	-18%	?	-19%	-1%	?
COc1ccc(NC(=O)C(c2ccccc2)N(C)C(=O)c2ccc(=O)[nH]c2)cc1 (stereo not given)	-5%	15%	-1%	-13%	-4%	1µM*
O=C(O)CCC(=O)N1CCc2cc(S(=O)(=O)N3CCN(c4ccc(F)cc4)CC3)ccc21	-2%	11%	nt	-4%	?	15µM*
O=C(O)c1ccc(NC(=S)NC(=O)c2cccnc2)cc1	35µM*	29%	271%	-12%	-11%	?
COc1ccc(Br)cc1CNC(=O)CCSCc1ccc(Cl)cc1	8%	nt	nt	nt	10%	nt
O=C(COC(=O)c1cc(Br)ccc1O)Nc1cc(S(=O)(=O)N2CCCC2)ccc1Cl	2%	1%	-15%	-42%	0%	-4%
Cc1cccn2c(=O)c(C(=O)NCCCN3CC(C)CC(C)C3)c(O)nc12 (stereo not given)	-3%	-2%	2.1µM*	-11%	-18%	0.83µM*
NC(=O)Nc1ccc(Cl)cc1	12%	-3%	90%	-13%	0%	35%
COc1ccccc1-c1n[nH]c(=S)n1-c1ccccc1	-22%	13%	90%	8%	-12%	13µM*
O=C(N/N=C/c1ccc([N+](=O)[O-])o1)c1ccccc1NS(=O)(=O)c1cccs1	28µM*	-1%	?	-36%	0%	?
COc1ccc(C2CC(c3ccccc3)=NN2C(=O)c2ccc(F)cc2)cc1 (stereo not given)	-1%	1%	12µM*	-16%	6%	-24%
N#C/C(=C\c1ccc(C(=O)O)cc1)c1ccccn1	5%	-3%	11%	-2%	3%	22%
CSc1ncc(C(=O)Nc2ccc(C)c(Cl)c2)c(-c2ccccc2)n1	-16%	nt	nt	nt	-3%	nt
COc1ccc(-c2cc(-c3ccccc3)nc(N3CCCC3)n2)cc1OC	-11%	-5%	9.3µM*	41%	?	0%
O=C(c1cccs1)N1CCN(c2ccc(F)cc2)CC1	-34%	0%	2%	-6%	-10%	nt
O=C(Nc1ccc(Cc2ccncc2)cc1)C1CCC(N2C(=O)C3CC=CCC3C2=O)CC1 (stereo not given)	0%	?	?	32%	-11%	nt
CCCCN(C(=O)c1cc2ccccc2o1)c1c(N)n(CCCC)c(=O)[nH]c1=O	-8%	-6%	?	-28%	-6%	-5%
SMILES	Sm TGR inh	SARS PLP yeast	Pf growth 48h	AmpC inh no detg	AmpC detergent	Pf growth 96h
Cc1ccc(/C=C/c2onc(C)c2S(=O)(=O)N2CCC(C(=O)N3CC(C)Oc4ccccc43)CC2)cc1 (stereo not given)	9%	nt	nt	nt	-5%	nt
Cc1ccc(NS(=O)(=O)c2cc(NC(=O)c3cc4c(s3)CCCC4)ccc2C)c(C)c1	9%	8%	?	-58%	-1%	10µM*
COc1ccc(OC)c(-c2noc(N3CCN(c4cccc(C)c4C)CC3)n2)c1	-8%	nt	nt	nt	-3%	nt
Cc1ccc2c(c1)-c1c(ssc1=S)C(C)(C)N2C(=O)c1ccco1	-5%	-15%	0.93µM*	-5%	?	-6%
CCN(C[C@H]1N[C@@](Cc2ccccc2)(C(=O)OC)[C@H]2C(=O)N(Cc3ccccc3)C(=O)[C@@H]12)C(=O)C1CCCCC1	nt	-3%	nt	-5%	nt	nt
S=C(Nc1ccc(Cl)cc1)NC1CC2CCCC(C1)N2C1CC1 (stereo not given)	?	7%	10µM*	-4%	-3%	10µM*
O=C(NCc1ccco1)c1ccc(-c2ccccc2Cl)o1	25µM*	-28%	11%	-40%	-4%	-29%
O=C(Nc1nc2ccccc2n1Cc1ccccc1)c1ccco1	-10%	1%	13µM*	-17%	-6%	nt
CCN(c1ccccc1)S(=O)(=O)c1cccc(C(=O)NCC(c2cccs2)N2CCOCC2)c1 (stereo not given)	-14%	4%	15µM*	123%	0%	?
COc1ccc(NS(=O)(=O)c2ccc(C(=O)N(C)Cc3ccc(C)o3)cc2)cc1	nt	3%	nt	-8%	nt	nt
Cc1ccccc1NC(=O)c1c(NC(=O)C(C)Oc2cccc(Cl)c2)sc2c1CCCC2 (stereo not given)	-3%	nt	nt	nt	-5%	nt
Cn1nc(C(F)(F)F)c(-c2cccc(C(F)(F)F)c2)c1NC(=O)Nc1ccc(F)cc1	0%	0%	0.93µM*	-24%	7%	1.3µM*
CCN(CC)CCNC(=O)/C(=C\c1cccn1C)NC(=O)c1cccs1	2%	-14%	9%	-15%	1%	1.9µM*
COc1ccc(N2C(=O)C(CC(=O)Nc3ccc(F)cc3)N(CCc3ccc(OC)c(OC)c3)C2=O)cc1 (stereo not given)	-11%	1%	-14%	-6%	-9%	-20%
O=C(c1cc(Cl)cc(Cl)c1)N1CCOCC1	-5%	1%	-3%	-15%	-19%	nt
Cc1ccc2[nH]c(=O)c(CN(Cc3cccnc3)C(=S)NCCCN(C)C)cc2c1	?	-1%	15µM*	35%	2%	6%
COc1cc2nc(N3CCN(c4cc(C)ccc4C)CC3)nc(N)c2cc1OC	14%	-4%	1.9µM*	107%	4%	0%
c1ccc(OCc2nc(-c3ccncc3)no2)cc1	10%	-2%	70%	-10%	2%	12µM*
CCNc1nc(NC(C)(C)C)nc(N2CCCC2)n1	-4%	-10%	1.5µM*	-46%	1%	-26%

Bioassay records from PubChem BioAssay.
